# What was measured:
# Assay in all cases: DAPPL (digital affinity profiling via proximity ligation, sequencing); 10 mM Tris-HCl pH 7.5, 50 mM NaCl, 1 mM DTT, 4% glycerol, room temperature, 30 min; GST-TFs on glutathione beads, 16-mer random dsDNA library, 0.1% formaldehyde crosslink after washing; high values mean tight binding
# FLI1 = biological target: T1, FLI1 (Homo sapiens, UniProt Q01543 1-452); details: protein: recombinant; tags: N-terminal GST; dsDNA, one strand shown
# T1 sequence: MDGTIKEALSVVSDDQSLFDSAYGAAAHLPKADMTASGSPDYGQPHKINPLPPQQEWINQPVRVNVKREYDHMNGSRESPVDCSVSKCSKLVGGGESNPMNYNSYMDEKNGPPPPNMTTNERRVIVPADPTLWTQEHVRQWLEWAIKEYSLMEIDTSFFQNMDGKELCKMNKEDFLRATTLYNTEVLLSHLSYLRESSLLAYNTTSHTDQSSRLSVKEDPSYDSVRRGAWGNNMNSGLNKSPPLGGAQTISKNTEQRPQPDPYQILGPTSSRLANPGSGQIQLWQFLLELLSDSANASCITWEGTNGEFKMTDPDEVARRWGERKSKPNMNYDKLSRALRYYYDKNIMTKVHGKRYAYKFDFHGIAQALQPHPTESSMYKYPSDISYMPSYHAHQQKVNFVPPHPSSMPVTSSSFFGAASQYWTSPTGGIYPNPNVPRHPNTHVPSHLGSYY
# How it was run: (§1)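 Binding signal is defined as a hexamer's read frequency for one factor over its frequency for the tag-only sample. To obtain reads, GST-fused human transcription factors were expressed in yeast, captured on glutathione beads, barcoded with DNA and pooled with that sample. Pools met 200 nmole of a 16-mer random double-stranded DNA library in Tris/NaCl/DTT/glycerol buffer for 30 min at room temperature before washing, 0.1% formaldehyde crosslinking, proximity ligation (BsaI/T4 ligase, 1 h, 37 °C), PCR and Illumina NextSeq500 sequencing.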
# ELK1 = biological target: T2, ELK1 (Homo sapiens, UniProt P19419 1-428); details: protein: recombinant; tags: N-terminal GST; dsDNA, one strand shown
# T2 sequence: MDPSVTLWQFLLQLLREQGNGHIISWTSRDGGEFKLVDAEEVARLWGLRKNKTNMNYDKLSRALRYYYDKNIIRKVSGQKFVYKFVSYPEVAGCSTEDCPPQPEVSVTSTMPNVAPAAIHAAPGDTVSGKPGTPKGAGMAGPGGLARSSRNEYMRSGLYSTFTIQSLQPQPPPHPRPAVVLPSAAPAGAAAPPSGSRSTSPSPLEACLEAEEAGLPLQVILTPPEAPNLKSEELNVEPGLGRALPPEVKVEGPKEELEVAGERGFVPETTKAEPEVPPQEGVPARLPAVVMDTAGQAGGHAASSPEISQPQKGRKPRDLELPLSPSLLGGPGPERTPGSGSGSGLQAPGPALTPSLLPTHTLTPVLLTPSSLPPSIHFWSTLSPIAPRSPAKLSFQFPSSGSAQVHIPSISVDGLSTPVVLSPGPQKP
# How it was run: as §1
# GABPA = biological target: T3, GABPA (Homo sapiens, UniProt Q06546 1-454); details: protein: recombinant; tags: N-terminal GST; dsDNA, one strand shown
# T3 sequence: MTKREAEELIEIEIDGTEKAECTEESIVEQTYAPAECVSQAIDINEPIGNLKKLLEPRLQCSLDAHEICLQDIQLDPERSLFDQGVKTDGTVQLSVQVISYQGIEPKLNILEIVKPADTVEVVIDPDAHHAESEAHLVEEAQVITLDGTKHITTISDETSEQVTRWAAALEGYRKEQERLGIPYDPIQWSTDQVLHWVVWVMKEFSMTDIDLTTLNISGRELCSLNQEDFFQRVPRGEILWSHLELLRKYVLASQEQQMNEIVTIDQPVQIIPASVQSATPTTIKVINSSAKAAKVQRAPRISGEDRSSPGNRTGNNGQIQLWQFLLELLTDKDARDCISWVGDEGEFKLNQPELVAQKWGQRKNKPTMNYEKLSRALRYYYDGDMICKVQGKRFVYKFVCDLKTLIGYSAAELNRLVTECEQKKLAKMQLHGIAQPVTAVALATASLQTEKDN
# How it was run: as §1
# ERG = biological target: T4, ERG (Homo sapiens, UniProt P11308 1-479); details: protein: recombinant; tags: N-terminal GST; dsDNA, one strand shown
# T4 sequence: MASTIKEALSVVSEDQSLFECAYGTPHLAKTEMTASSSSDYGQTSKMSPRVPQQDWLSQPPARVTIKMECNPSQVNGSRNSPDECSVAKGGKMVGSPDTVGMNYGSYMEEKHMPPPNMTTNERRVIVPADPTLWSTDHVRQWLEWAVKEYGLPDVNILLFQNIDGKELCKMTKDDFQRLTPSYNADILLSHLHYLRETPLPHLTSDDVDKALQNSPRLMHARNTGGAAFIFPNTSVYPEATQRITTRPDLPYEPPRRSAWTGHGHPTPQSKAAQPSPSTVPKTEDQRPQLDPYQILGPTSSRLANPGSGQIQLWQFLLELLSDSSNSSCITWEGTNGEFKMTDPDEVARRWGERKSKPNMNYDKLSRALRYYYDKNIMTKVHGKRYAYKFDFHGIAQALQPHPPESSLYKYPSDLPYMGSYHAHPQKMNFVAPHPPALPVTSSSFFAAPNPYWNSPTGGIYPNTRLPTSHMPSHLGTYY
# How it was run: as §1
# ELF1 = ELF1 (Homo sapiens, UniProt P32519 1-619); details: protein: recombinant; tags: N-terminal GST; dsDNA, one strand shown
# How it was run: as §1
# EHF = biological target: T5, EHF (Homo sapiens, UniProt Q9NZC4 1-300); details: protein: recombinant; tags: N-terminal GST; dsDNA, one strand shown
# T5 sequence: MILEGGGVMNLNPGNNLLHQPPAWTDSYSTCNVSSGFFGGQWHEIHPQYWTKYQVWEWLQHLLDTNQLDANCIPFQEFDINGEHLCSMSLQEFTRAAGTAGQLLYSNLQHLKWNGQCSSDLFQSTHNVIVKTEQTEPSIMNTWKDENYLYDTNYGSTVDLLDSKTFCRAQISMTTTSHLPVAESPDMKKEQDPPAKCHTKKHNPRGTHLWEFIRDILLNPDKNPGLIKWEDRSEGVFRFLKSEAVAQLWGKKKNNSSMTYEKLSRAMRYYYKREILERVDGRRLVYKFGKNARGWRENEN
# How it was run: as §1
# SPI1 = SPI1 (Homo sapiens, UniProt P17947 1-270); details: protein: recombinant; tags: N-terminal GST; dsDNA, one strand shown
# How it was run: as §1
# SPIB = SPIB (Homo sapiens, UniProt Q01892 1-262); details: protein: recombinant; tags: N-terminal GST; dsDNA, one strand shown
# How it was run: as §1
# ELK3 = biological target: T6, ELK3 (Homo sapiens, UniProt P41970 1-407); details: protein: recombinant; tags: N-terminal GST; dsDNA, one strand shown
# T6 sequence: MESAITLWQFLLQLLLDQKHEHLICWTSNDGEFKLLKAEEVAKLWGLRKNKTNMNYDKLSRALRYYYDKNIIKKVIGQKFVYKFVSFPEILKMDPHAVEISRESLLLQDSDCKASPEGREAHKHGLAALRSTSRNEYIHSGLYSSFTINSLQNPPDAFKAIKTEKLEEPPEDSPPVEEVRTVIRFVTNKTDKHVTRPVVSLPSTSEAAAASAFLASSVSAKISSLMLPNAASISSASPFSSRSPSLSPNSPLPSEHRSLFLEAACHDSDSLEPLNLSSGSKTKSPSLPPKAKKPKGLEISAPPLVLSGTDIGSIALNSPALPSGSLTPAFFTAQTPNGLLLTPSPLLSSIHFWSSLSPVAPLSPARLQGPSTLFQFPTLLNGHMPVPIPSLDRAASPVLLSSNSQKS
# How it was run: as §1
# FEV = biological target: T7, FEV (Homo sapiens, UniProt Q99581 1-238); details: protein: recombinant; tags: N-terminal GST; dsDNA, one strand shown
# T7 sequence: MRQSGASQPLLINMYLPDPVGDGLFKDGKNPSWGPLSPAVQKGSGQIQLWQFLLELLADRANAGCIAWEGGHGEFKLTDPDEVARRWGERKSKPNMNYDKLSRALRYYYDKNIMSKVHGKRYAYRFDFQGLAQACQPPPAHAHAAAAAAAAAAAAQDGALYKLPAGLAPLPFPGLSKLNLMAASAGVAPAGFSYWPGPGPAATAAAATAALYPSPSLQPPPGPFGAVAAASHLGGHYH
# How it was run: as §1
# ETV5 = ETV5 (Homo sapiens, UniProt P41161 1-510); details: protein: recombinant; tags: N-terminal GST; dsDNA, one strand shown
# How it was run: as §1
# HSF1 = HSF1 (Homo sapiens, UniProt Q00613 1-529); details: protein: recombinant; tags: N-terminal GST; chain copies: 3; dsDNA, one strand shown
# How it was run: as §1
# SPIC = biological target: T8, SPIC (Homo sapiens, UniProt Q8N5J4 1-248); details: protein: recombinant; tags: N-terminal GST; dsDNA, one strand shown
# T8 sequence: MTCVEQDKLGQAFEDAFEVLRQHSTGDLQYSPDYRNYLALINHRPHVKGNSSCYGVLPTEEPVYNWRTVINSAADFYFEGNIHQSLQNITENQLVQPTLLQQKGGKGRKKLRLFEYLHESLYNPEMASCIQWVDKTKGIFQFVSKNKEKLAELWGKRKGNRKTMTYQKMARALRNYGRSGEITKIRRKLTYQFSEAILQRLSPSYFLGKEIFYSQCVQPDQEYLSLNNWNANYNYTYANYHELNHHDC
# How it was run: as §1
# ELF4 = ELF4 (Homo sapiens, UniProt Q99607 1-663); details: protein: recombinant; tags: N-terminal GST; dsDNA, one strand shown
# How it was run: as §1
# ELK4 = biological target: T9, ELK4 (Homo sapiens, UniProt P28324-2 1-405); details: protein: recombinant; tags: N-terminal GST; dsDNA, one strand shown
# T9 sequence: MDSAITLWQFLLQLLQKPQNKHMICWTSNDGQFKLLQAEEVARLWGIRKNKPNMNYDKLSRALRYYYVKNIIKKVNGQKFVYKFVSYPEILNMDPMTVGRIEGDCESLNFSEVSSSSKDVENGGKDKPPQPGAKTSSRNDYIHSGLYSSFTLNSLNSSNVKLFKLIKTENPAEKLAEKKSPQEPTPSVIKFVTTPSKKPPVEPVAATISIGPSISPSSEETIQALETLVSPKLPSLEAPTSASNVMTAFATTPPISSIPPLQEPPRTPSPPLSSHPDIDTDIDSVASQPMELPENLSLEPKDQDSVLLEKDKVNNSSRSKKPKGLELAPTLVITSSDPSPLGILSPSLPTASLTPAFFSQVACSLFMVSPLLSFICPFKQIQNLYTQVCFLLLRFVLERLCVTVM
# How it was run: as §1
# ETV2 = biological target: T10, ETV2 (Homo sapiens, UniProt O00321 1-342); details: protein: recombinant; tags: N-terminal GST; dsDNA, one strand shown
# T10 sequence: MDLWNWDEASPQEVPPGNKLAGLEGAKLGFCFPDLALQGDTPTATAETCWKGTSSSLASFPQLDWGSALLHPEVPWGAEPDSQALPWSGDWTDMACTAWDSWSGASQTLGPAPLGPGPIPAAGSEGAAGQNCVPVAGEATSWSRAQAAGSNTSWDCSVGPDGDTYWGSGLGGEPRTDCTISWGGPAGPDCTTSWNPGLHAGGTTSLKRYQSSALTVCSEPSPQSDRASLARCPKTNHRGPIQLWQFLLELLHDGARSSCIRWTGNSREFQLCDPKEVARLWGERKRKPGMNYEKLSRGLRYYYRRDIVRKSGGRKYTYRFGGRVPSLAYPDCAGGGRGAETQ
# How it was run: as §1
# ELF3 = biological target: T11, ELF3 (Homo sapiens, UniProt P78545 1-371); details: protein: recombinant; tags: N-terminal GST; dsDNA, one strand shown
# T11 sequence: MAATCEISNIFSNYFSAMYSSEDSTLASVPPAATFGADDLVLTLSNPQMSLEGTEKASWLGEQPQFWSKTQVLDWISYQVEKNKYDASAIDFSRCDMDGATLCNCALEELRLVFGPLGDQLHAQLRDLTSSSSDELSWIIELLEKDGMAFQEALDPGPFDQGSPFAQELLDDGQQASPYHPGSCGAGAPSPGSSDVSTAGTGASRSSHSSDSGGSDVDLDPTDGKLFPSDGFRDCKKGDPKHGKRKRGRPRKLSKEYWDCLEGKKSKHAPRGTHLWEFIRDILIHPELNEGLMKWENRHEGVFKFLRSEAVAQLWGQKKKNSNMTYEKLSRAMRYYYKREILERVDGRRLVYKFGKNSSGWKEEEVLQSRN
# How it was run: as §1
# CRX = CRX (Homo sapiens, UniProt O43186 1-299); details: protein: recombinant; tags: N-terminal GST; dsDNA, one strand shown
# How it was run: as §1
# ETV1 = ETV1 (Homo sapiens, UniProt P50549 1-477); details: protein: recombinant; tags: N-terminal GST; dsDNA, one strand shown
# How it was run: as §1
# SPIB, sequence (Q01892 whole entry): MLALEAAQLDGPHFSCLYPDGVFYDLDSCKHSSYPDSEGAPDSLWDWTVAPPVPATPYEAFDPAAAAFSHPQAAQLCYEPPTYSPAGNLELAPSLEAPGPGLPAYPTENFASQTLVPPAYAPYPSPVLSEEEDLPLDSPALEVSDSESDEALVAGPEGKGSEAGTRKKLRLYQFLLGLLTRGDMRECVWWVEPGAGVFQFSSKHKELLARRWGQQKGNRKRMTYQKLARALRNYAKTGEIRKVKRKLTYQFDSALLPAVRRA
# ETV5, sequence (P41161 whole entry): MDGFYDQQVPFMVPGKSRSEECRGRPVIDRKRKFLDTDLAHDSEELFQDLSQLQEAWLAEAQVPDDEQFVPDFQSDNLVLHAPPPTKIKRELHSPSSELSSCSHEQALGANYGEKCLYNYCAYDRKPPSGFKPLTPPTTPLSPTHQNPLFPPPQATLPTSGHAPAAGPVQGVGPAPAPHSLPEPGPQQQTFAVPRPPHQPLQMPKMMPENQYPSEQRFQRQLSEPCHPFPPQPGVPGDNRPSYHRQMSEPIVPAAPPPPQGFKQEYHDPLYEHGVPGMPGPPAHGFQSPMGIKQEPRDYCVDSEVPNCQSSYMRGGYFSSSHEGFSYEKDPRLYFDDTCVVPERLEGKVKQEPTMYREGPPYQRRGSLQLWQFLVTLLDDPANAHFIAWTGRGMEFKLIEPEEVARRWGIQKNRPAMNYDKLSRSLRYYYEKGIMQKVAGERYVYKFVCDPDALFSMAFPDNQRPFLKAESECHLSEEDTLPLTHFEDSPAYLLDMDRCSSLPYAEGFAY
# HSF1, sequence (Q00613 whole entry): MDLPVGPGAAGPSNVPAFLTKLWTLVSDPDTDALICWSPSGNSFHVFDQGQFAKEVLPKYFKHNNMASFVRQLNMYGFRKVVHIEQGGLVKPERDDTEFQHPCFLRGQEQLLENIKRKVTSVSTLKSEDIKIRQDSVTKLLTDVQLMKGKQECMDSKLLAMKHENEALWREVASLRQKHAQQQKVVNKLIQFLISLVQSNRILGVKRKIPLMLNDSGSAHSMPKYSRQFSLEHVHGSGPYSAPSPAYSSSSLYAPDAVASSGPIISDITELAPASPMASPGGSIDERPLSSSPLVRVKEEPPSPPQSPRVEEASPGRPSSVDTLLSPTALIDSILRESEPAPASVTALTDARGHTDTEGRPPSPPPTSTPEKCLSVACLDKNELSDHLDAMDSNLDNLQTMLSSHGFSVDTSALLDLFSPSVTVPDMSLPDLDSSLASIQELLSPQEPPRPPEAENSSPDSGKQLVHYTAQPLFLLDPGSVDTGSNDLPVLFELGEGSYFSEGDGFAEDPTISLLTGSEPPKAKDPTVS
# ELF1, sequence (P32519 whole entry): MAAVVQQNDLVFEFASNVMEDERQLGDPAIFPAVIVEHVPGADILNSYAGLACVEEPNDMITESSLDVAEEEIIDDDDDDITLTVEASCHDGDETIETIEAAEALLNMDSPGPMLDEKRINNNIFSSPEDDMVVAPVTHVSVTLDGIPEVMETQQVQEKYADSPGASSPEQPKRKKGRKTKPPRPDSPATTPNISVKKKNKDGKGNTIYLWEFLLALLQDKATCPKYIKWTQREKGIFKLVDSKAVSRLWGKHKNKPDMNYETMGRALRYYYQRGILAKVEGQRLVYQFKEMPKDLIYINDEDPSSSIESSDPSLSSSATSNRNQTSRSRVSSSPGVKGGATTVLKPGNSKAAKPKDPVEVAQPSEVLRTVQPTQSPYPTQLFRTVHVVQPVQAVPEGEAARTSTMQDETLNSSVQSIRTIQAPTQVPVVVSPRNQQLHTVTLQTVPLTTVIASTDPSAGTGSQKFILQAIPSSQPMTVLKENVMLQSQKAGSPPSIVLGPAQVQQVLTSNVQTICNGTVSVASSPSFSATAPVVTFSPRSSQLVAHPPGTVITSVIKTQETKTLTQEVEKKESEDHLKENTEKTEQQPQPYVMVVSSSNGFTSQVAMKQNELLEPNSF
# CRX, sequence (O43186 whole entry): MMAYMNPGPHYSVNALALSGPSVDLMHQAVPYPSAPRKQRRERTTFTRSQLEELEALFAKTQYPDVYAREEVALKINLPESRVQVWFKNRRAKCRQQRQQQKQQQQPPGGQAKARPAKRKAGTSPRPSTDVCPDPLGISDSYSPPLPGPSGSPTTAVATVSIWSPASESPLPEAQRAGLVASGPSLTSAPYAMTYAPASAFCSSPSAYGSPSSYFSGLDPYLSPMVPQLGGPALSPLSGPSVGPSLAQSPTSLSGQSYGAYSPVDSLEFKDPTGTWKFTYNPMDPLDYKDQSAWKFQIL
# ELF4, sequence (Q99607 whole entry): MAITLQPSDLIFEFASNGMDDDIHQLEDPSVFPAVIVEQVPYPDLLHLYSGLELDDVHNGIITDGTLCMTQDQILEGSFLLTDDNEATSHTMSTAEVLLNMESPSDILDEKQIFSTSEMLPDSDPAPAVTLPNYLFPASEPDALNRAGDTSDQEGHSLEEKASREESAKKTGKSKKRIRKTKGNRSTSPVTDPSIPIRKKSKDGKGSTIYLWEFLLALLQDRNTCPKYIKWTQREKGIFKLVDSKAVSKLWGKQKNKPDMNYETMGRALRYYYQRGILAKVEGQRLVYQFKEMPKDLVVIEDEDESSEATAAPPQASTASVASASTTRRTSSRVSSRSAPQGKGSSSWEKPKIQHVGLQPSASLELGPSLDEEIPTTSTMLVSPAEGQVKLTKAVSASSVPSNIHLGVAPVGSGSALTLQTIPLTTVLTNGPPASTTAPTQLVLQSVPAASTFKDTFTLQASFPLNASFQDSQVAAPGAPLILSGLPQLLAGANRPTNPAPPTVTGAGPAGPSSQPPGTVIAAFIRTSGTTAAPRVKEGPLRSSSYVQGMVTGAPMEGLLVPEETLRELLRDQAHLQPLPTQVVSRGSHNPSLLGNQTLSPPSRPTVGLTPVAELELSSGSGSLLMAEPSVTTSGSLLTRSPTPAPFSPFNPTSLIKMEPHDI
# ETV1, sequence (P50549 whole entry): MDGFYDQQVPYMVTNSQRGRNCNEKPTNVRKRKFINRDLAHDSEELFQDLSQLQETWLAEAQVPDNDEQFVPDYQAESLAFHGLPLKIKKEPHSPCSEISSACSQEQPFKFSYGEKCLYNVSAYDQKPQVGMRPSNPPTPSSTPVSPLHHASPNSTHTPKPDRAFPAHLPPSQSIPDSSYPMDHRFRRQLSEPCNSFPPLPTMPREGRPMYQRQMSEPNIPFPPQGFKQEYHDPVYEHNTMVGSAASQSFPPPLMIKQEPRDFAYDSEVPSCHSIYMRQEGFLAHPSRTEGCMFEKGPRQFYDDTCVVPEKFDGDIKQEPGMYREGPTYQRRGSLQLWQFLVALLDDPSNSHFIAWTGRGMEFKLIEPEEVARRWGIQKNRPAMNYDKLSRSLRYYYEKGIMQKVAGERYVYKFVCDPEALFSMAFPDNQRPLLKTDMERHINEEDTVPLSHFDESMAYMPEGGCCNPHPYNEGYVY
sequence,measurement,setting,value
ATCTCG,binding signal,FLI1,"1.41 fold enrichment (6-mer frequency, TF over GST control)"
same,binding signal,ELK1,"1.27 fold enrichment (6-mer frequency, TF over GST control)"
same,binding signal,GABPA,"1.42 fold enrichment (6-mer frequency, TF over GST control)"
same,binding signal,ERG,"1.23 fold enrichment (6-mer frequency, TF over GST control)"
same,binding signal,ELF1,"1.39 fold enrichment (6-mer frequency, TF over GST control)"
same,binding signal,EHF,"1.34 fold enrichment (6-mer frequency, TF over GST control)"
same,binding signal,SPI1,"1.37 fold enrichment (6-mer frequency, TF over GST control)"
same,binding signal,SPIB,"1.26 fold enrichment (6-mer frequency, TF over GST control)"
same,binding signal,ELK3,"1.26 fold enrichment (6-mer frequency, TF over GST control)"
same,binding signal,FEV,"1.19 fold enrichment (6-mer frequency, TF over GST control)"
same,binding signal,ETV5,"1.35 fold enrichment (6-mer frequency, TF over GST control)"
same,binding signal,HSF1,"2.44 fold enrichment (6-mer frequency, TF over GST control)"
same,binding signal,SPIC,"1.19 fold enrichment (6-mer frequency, TF over GST control)"
same,binding signal,ELF4,"1.32 fold enrichment (6-mer frequency, TF over GST control)"
same,binding signal,ELK4,"1.42 fold enrichment (6-mer frequency, TF over GST control)"
same,binding signal,ETV2,"1.51 fold enrichment (6-mer frequency, TF over GST control)"
same,binding signal,ELF3,"1.55 fold enrichment (6-mer frequency, TF over GST control)"
same,binding signal,CRX,"1.92 fold enrichment (6-mer frequency, TF over GST control)"
same,binding signal,ETV1,"1.46 fold enrichment (6-mer frequency, TF over GST control)"

# From paper PMC7862700, “An all-to-all approach to the identification of sequence-specific readers for epigenetic DNA modifications on cytosine”
